A selection: hits, their analogues and other compounds. The true share with any hit is near 9.2%.
ALDH1A1 block – inhibitors of human aldehyde dehydrogenase 1A1. P00352. Purified ALDH1A1, NADH fluorescence, propionaldehyde substrate. Potency, µM (highest dose often 75.3 µM), hits mostly inhibitors. 7.3% of 220,000 active
HPGD inh – HPGD (human) dehydrogenase inhibition; purified HPGD, NADH fluorescence kinetic, PGE2 substrate; Potency, µM, hits mostly inhibitors; 4.3% of 150,000 active
Target sequence (P15428 whole entry, looked up): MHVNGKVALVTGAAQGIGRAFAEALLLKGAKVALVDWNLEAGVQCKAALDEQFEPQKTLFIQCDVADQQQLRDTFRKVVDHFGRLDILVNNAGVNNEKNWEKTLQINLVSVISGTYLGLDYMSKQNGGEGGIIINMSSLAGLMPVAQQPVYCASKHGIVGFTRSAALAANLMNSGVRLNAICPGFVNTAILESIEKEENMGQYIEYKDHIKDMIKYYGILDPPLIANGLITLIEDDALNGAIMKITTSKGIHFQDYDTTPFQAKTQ
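20 nM HPGD preincubated 15 min at room temperature with compound in 50 mM Tris-HCl pH 8, 0.01% Tween 20. Started with 1 mM NAD+ and 30 uM prostaglandin E2; NADH fluorescence (360/450 nm) read 5 times over 30-s intervals, last minus first.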
HttQ103 aggreg – reduces HttQ103-GFP aggregates in PC12 cells. PC12 HttQ103-GFP aggregates, Acumen cytometry, 40 h. Potency, µM (doses to about 46.1 µM), actives largely listed as inhibitors. 1.1% of 220,000 active. AID 1688; active = well fitted curve in the direction sought with a large enough effect; inconclusive = small, poorly fitted or top-dose-only effect, or another doubt; inactive = no such curve, though single readings can be large; an effect the other way counts as inactive or inconclusive; also: nearly all actives have a fitted effect of over 60% in size
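PC12 cells stably carrying ecdysone-inducible HTT exon 1 Q103–GFP were induced with tebufenozide (100 nM final) and treated with library compounds in titration. GFP aggregates in lysates were counted by laser scanning cytometry.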
HTT cytoprotect – cytoprotection in Huntington HTT-Q103 PC12 cell model | PC12 HTT-Q103 induced, cytoprotection, ATP luminescence, 40 h | Potency, µM (highest dose often 56.4 µM), actives largely listed as activators | 0.14% of 230,000 active; active = well fitted curve in the direction sought with a large enough effect; inconclusive = small, poorly fitted or top-dose-only effect, or another doubt; inactive = no such curve, though single readings can be large; an effect the other way counts as inactive or inconclusive; also: nearly all actives have a fitted effect of over 45% in size
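PC12 cells with ecdysone-inducible HTT exon 1 Q103-GFP, induced with 100 nM tebufenozide and co-treated with library compounds in a dose series (1536-well, 1500 cells/well). Cytoprotection read as ATP content by ATPlite luminescence.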
KDM4E inh – blocks human JMJD2E demethylase activity; B2RXH2; JMJD2E catalytic domain, FDH-coupled NADH fluorescence (FDH is formaldehyde dehydrogenase); Potency, µM (highest dose often 57.1 µM), most hits filed as inhibitors; 1.6% of 230,000 active; also: nearly all actives have a fitted effect of over 50% in size
Target sequence (B2RXH2 1-337 limits assumed): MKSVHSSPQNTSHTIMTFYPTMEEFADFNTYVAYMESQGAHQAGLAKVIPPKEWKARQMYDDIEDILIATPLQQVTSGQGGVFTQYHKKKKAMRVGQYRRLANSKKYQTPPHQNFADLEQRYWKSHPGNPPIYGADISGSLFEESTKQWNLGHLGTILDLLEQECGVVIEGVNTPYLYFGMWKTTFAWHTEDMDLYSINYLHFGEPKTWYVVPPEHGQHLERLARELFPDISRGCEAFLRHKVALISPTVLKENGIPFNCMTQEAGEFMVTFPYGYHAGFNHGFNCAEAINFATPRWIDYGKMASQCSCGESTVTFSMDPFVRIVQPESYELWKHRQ
LMNA splice mod – modulators of lamin A splicing | HeLa LMNA splicing GFP/RFP minigene ratio, 48 h | Potency, µM (top dose mostly 46.1 µM), usual class: inhibitors | 0.01% of 200,000 active | AID 1487; active = well fitted inhibition curve with a large enough effect in the signal ratio, with a control signal flat, not every such curve was filed as active; inconclusive = small, poorly fitted or top-dose-only effect, or effect the other way, or a change in a side signal; the % refers to the signal ratio
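Read-out is the ratio of GFP to DsRed2 object intensity, acquired by 488 nm laser-scanning cytometry on HeLa lamin A-EGFP minigene reporter cells. Compound incubation 48 hrs at 37 °C in Opti-MEM with 2% FBS; DMSO 0.5% final.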
Hits are given with their value; – = inactive; ? = inconclusive; · = not tested or not shown; ! = not active in a repeat; [ ] = another dose, or the depositor's remark. Unless noted, calls follow the shape of the dose curve; as a rule, active = well fitted inhibition curve with a large enough effect (not every such curve was filed as active); inconclusive = small, poorly fitted or top-dose-only effect, or another doubt; inactive = no such curve, though single readings can be large or run the other way.

SMILES	ALDH1A1 block	HPGD inh	HttQ103 aggreg	HTT cytoprotect	KDM4E inh	LMNA splice mod
O=C(NCc1cccnc1)c1csc2c1CCCC2	?	–	–	–[10 µM]	–	–
O=S(=O)(Cc1ccccc1)N1CCN(Cc2ccc3c(c2)OCO3)CC1	–	–	–	–	–	?
CNC(=O)C1CCC(Cn2c(=O)c3sccc3n(CC(=O)Nc3ccc(C)cc3C)c2=O)CC1 (stereo unspecified)	·	·	·	·	·	–
COC(=O)N1[C@H](C)C=C[C@]1(Cc1ccccc1)C(=O)NCc1ccc(C)o1	?	–	·	?	–	·
CC1=NNC(=O)C1CCC(=O)N/N=C/c1ccccc1 (stereo unspecified)	·	·	–[9.22 µM]	–[10 µM]	–	·
Nc1ncc(S(=O)(=O)N2CCN(c3ccccc3)CC2)cn1	·	·	·	·	·	–
C/C(=N\Nc1cc(C)nc(-c2ccccc2)n1)c1cccc([N+](=O)[O-])c1	13µM	·	–[9.22 µM]	–[10 µM]	–	·
CCOC(=O)C1=C(CC)Nc2ccccc2N=C1NC(=O)c1ccc(S(=O)(=O)N2CCOCC2)cc1	14µM	·	–	–	–	·
COc1ccc(-c2nnn(CC(=O)c3ccc4c(c3)OCCO4)n2)cc1OC	28.2µM	–	–	–[1.9 µM]	–	?
CCNC(=O)C/C(C)=N/NC(=O)C12CC3CC(CC(C3)C1)C2	3.98µM	–	–	–	–	–
COc1ccc(C2=NN3C(=O)c4c(ccc(OC)c4OC)C3C2)cc1 (stereo unspecified)	?	–	?	?	–	–
Cc1nnc2c3ccccc3c(-c3ccc(O)cc3)nn12	–	–	–[9.22 µM]	–	–	–
CCOc1ccc(C(=O)c2ccncc2)cc1	–	–	–	–	–	–
COc1ccc(N/N=C(/N=Nc2nc(C)cc(=O)[nH]2)c2ccccc2)cc1	–	–	?	–[10 µM]	14µM	?
CC(C)=CCC1=C(OCC(=O)O)C(=O)c2ccccc2C1=O	–[13.5 µM]	–	–[9.22 µM]	–[10 µM]	14µM	·
COc1ccccc1C(=O)O/N=C(/C)c1ccc(N2C(=O)C3CCCCC3C2=O)cc1 (stereo unspecified)	13µM	25µM	–	–	–	–
CCOc1cc(C(=S)N2CCOCC2)ccc1OS(=O)(=O)c1ccccc1[N+](=O)[O-]	–	16µM	–	·	–	?
COC/C=C/C1=CC2=CC(=O)C(C)(OC(=O)c3cnc4ccccc4n3)C(=O)C2=CN1CCCCO (stereo unspecified)	–[13.5 µM]	–	–[9.22 µM]	–[10 µM]	8.9µM!	–[9.22 µM]
COc1ccc(C2C(C#N)=C(N)OC3=C2C(=O)CC(C)(C)C3)cc1 (stereo unspecified)	4.5µM	·	–[9.22 µM]	–[10 µM]	–	–
CCc1ccc(NS(=O)(=O)c2ccc(Cl)cc2OC)cc1	–	–	·	·	·	·
COc1ccc(S(=O)(=O)Nc2ccc(S(=O)(=O)N3CCCCC3)cc2)cc1C	3.98µM	–	–	–	–	–
O=c1[nH]c(-c2ccccc2)nnc1-c1ccccc1	–	·	–[9.22 µM]	–[10 µM]	–	·
Cc1c([N+](=O)[O-])c(C/C=N/O)nn1C	·	·	–[9.22 µM]	–[10 µM]	–	·
CC(C)CN1CCCC2(CCN(S(=O)(=O)c3ccccc3)CC2)C1	–	–	·	–	·	·
COc1ccc(CCNC(=O)CCN2C(=O)c3cccc4cccc(c34)C2=O)cc1OC	–	·	–	·	–	–
SMILES	ALDH1A1 block	HPGD inh	HttQ103 aggreg	HTT cytoprotect	KDM4E inh	LMNA splice mod
CN(C)C(=O)c1cn(-c2ccccc2)nc1-c1cccc([N+](=O)[O-])c1	8.9µM	·	–	–	–	·
CCOCCOC(=O)COc1ccc2c(-c3ccccc3)cc(=O)oc2c1	17.8µM	25.1µM	–	–[10 µM]	–	–
COCCNc1c([N+](=O)[O-])c(=O)n(-c2ccccc2)c2ccccc12	?	–	–	–[10 µM]	–	–
Cc1ccc(OCC(=O)Nc2nnc(S(=O)(=O)N3CCc4ccccc43)s2)cc1	·	·	·	·	·	–
Nc1ccc(C(=O)N(CCO)CCO)cc1	–	·	–[9.22 µM]	–[10 µM]	–	·
CCOc1ccc(C(=O)c2ccc(OC)c(O)c2O)cc1	–	–	·	–	25µM	·
CC(C)=C1C2C=CC1C1C(=O)N(c3ccc4c(c3)OCO4)C(=O)C21 (stereo unspecified)	3.55µM	–	–	–[10 µM]	–	–
O=[N+]([O-])c1ccc(NC(=S)N/C(=N/CS(=O)(=O)c2ccccc2)c2ccccc2)cc1	28.2µM	28.2µM	?	–	–	–
CCn1c(C)c(C(C)=O)c(N2CCCCC2)nc1=S	–	–	–	–[10 µM]	–	–
CC(C)c1ccc(C2NC(=S)NC3=C2C(=O)CCC3)cc1 (stereo unspecified)	3.98µM	–	–	–[10 µM]	–	?
Cc1ccc(S(=O)(=O)Nc2ccccc2CNc2ncc(Br)cc2Br)cc1	?	–	–	–[10 µM]	–	?
CCOc1ccc2nc(NC(=O)CSC3=NCCS3)sc2c1	25.1µM	–	?	–	–	?
Cc1c(C(=O)NC2CCCCC2)sc2nc3ccc(N)cc3n12	–	–	·	–	–	·
CCc1cccc(C)c1NC(=O)c1cc(S(=O)(=O)NCc2ccccc2Cl)ccc1F	·	·	·	·	·	–
CCN(CC)P(=O)(Nc1ccc(C)cc1Br)c1ccc(N(C)C)cc1NC(=O)c1ccco1 (stereo unspecified)	?	·	35µM	–	–	–
CCOc1ccc(NC(=O)COC(=O)CCCc2c[nH]c3ccccc23)cc1	16µM	–	–	–	–	–
O=C(NNc1nc(=O)c2cccnc2s1)c1ccccc1O	–	·	7.9µM	–[10 µM]	14µM	·
CCOc1cc(-c2nccc3cc(OC)c(OC)cc23)cc(OCC)c1OCC	·	·	–	–	·	·
CC1CC(C)CN(C(=O)c2ccc(NC(=O)c3ccc(=O)[nH]c3)cc2)C1 (stereo unspecified)	–	7.94µM	–	·	–	–
C[C@@]12CC[C@@H]3c4ccc(O)cc4C[C@H](CCCCCCCCCS(=O)CCCC(F)(F)C(F)(F)F)[C@H]3[C@@H]1CC[C@@H]2O (stereo partly specified)	–	–	·	–	–	·
COc1ccc(C(=O)Nc2cc(C(F)(F)F)ccc2-n2cnc3ccccc32)cc1	?	–	–	–[10 µM]	–	–
CC(=O)O[C@H]1CC[C@@]2(C)C(=CC[C@@H]3[C@H]4CC[C@@H]([C@H](C)C(=O)O)[C@]4(C)CC[C@H]32)C1	–[13.5 µM]	–	·	–[10 µM]	·	·
Cc1cc(=Nc2ccc3c(c2)c(N)cc(C)[n+]3C)nc(N)n1C	–[13.5 µM]	–	·	–[10 µM]	·	·
COc1cccc(C(=O)NCc2ccc3[nH]c(C)cc3c2)c1	28µM	·	–	·	–	·
COC(=O)CSc1nc2c(c(-c3ccco3)c1C#N)CCCC2	12.6µM	12.6µM	?	–[0.074 µM]	?	–
COC(=O)C(C)Sc1nc2c(c(=O)n(C)c(=O)n2C)n1CCC(C)C (stereo unspecified)	?	–	–	·	–	–
CC(C)c1ccc(Nc2sc(C(=O)c3ccccc3)c(N)c2S(=O)(=O)c2ccccc2)cc1	·	·	·	·	·	–
